Shiga toxin inh – inhibitors of Shiga toxin in Vero cells; inhibition, % at 38.7 µM; 9.2% of 290,000 active; Vero cells, Shiga toxin protein synthesis inhibition reporter; in the data active = inhibition mostly above about 28%, no sharp cut-off; inactive = mostly below about 43%; also: 0% is about no effect
HCMV antiviral – inhibitors of human cytomegalovirus | HFF cells, HCMV-luciferase reporter, 72 h; stronger effect = lower value | activity change, negative = inhibition, % at 57.5 µM | 4.5% of 410,000 active | AID 1259415; in the data active = activity change below about -60%; inconclusive = no clear call, values can overlap the other calls; inactive = above about -39%; also: % is scaled to controls: 0 for no effect and ±100 for the full control effect
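Human foreskin fibroblasts infected with luciferase-reporter HCMV at MOI 1 PFU/cell, compounds at two doses. Luciferase measured 72 h post infection; normalized to buffer-only basal and Salinomycin (10uM) controls.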
Pf growth 48h – P. falciparum growth inhibition at 48 hours (one generation); P. falciparum luciferase growth in erythrocytes, 48 h; Potency, µM (highest dose often 28.7 µM), for inactives: at the highest dose activity change, negative = inhibition, actives largely listed as inhibitors; 5.9% of 310,000 active; AID 504832; also: potency is read from the fitted curve at half-maximal effect; % is scaled to controls: 0 for no effect and ±100 for the full control effect
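Compounds are pin-transferred into medium, infected erythrocytes (2% hematocrit, 0.1% parasitemia final) are added, and plates sit one parasite generation at 37 C in 5% CO2. Detection reagent is then added and luminescence measured.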
Cycloheximide cs – counter-screen for Shiga toxin inhibitors: cycloheximide protein synthesis inhibition. cell reporter, cycloheximide protein synthesis inhibition counterscreen. max response, %. 12% of 300,000 active; in the data active = max response mostly above about 13%, no sharp cut-off; inactive = mostly below about 14%; also: read at 38.3 µM for the half of the compounds with a filed dose; 0% is about no effect
Pf growth 96h – P. falciparum growth inhibition at 96 hour, primary screen for plastid delayed-death inhibitors; 6.9% of 320,000 active; P. falciparum luciferase reporter growth, 96 h; Potency, µM (top dose mostly 28.7 µM), for inactives: at the top dose activity change, negative = inhibition, most hits filed as inhibitors; also: potency is read from the fitted curve at half-maximal effect; % is scaled to controls: 0 for no effect and ±100 for the full control effect
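Infected RBCs, 2% Hct / 0.05% parasitemia final; luciferase-reporter P. falciparum; cpd 96 h, 37 C, 5% CO2; luciferase detection reagent; luminescence.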
Active calls of the source: *; ? = inconclusive; / = no result given; [ ] = dose if it differs, or a comment. Most compounds without a hit are left out; they make up all but 20% or so of the library. Unless noted, calls follow the shape of the dose curve; as a rule, active = well fitted inhibition curve with a large enough effect; inconclusive = small, poorly fitted or top-dose-only effect, or another doubt; inactive = no such curve, though single readings can be large or run the other way.

SMILES	Shiga toxin inh	HCMV antiviral	Pf growth 48h	Cycloheximide cs	Pf growth 96h
O=C1c2ccccc2C(Nc2ccc(Cl)cn2)N1Cc1ccccc1 (stereo not given)	-5	11	/	-3	?
O=c1ncccn1[C@@H]1O[C@H](CO)[C@@H](O)[C@H]1O	-7	/	/	7	/
NC(=O)c1c(NC(=O)c2ccccc2F)sc2c1CCCC2	83*	174	162%	49*	104%
CCCn1nc(C(=O)NNC(=O)c2cccc(S(=O)(=O)NC(C)C)c2)c2ccccc2c1=O	1	29	3.3µM*	8	1.2µM*
O=C(CSc1ccc(-c2cccs2)nn1)NCCc1ccccc1	-15	-35	8%	-4	2.9µM*
O=[N+]([O-])c1c(Cl)cccc1-c1c[nH]cc1Cl	/	/	-11%	/	-5%
COc1cccc(NC(=O)NC2CCCCCCC2)c1	155*	60	51%	50*	-90%
CC(OC(=O)c1ccccc1NS(=O)(=O)c1cccc(C(F)(F)F)c1)C(=O)N(C)Cc1ccccc1 (stereo not given)	-16	?	?	-2	10µM*
CCOC(=O)c1c(C)[nH]c(C)c1C(=O)COC(=O)c1ccc(S(=O)(=O)N(CC)CC)cc1	-4	-25	?	-5	?
COCCNC(=O)Cn1nc(C)c2c(C)n(-c3ccc(C)cc3)nc2c1=O	/	0	/	/	/
Fc1ccc(Nc2nnc(C(F)(F)F)s2)cc1Cl	8	-98*	?	2	?
Cc1nc2oc3ccc(F)cc3c(=O)c2cc1C(=O)NC(C)(C)C	128*	-15	59%	41*	76%
FC(F)Sc1ccc(NC(=S)NC2CCC(NC(=S)Nc3ccc(SC(F)F)cc3)CC2)cc1 (stereo not given)	-3	-5	?	10	/
COc1ccc2c(c1)-c1nc(NC(=O)c3ccco3)sc1CC2	121*	93	154%	49*	0%
Cc1ccc(SCCSc2nc(C)cc(=O)[nH]2)cc1	/	17	-2%	40*	-14%
O=C(CCN1C(=O)/C(=C\c2ccccc2)SC1=S)NNC(=O)c1ccccc1O	-6	-20	26%	-4	?
Cc1oc(-c2cccc(C(F)(F)F)c2)nc1CN1CCOCC1	54*	-31	?	26*	?
CC(=O)O[C@@]12CO[C@@H]1C[C@H](OC1OCC(O)C(O)C1O)[C@@]1(C)C(=O)[C@H](O)C3=C(C)[C@@H](OC(=O)[C@H](O)[C@@H](NC(=O)c4ccccc4)c4ccccc4)C[C@@](O)([C@@H](OC(=O)c4ccccc4)C12)C3(C)C (stereo not given in full)	1	-25	?	-2	0.037µM*
COc1ccc(C(=O)Cn2nnc(-c3cccs3)n2)cc1	91*	-39	134%	63*	/
Cc1cccc(N/C=C/c2onc(C)c2[N+](=O)[O-])c1	89*	119	173%	31*	228%
CCn1ncc(CN2CCCC(C(=O)Nc3cccc(-c4cc5ccccc5[nH]4)c3)C2)c1C (stereo not given)	-10	?	4.1µM*	-1	-9%
CCOC(=O)C1=C(C)NC2=C(C(=O)C(C(=O)OCC)C(c3ccccc3OC)C2)C1c1ccccn1 (stereo not given)	-11	-4	4.1µM*	-1	3.7µM*
CCc1noc(C)c1C(=O)NC1CCCc2c1cnn2-c1ccc(C(C)(C)C)cc1 (stereo not given)	12	17	12%	9	2%
COc1ccc(NC(=O)Nc2ccc(F)c(F)c2)c(OC)c1	-1	?	?	14*	21%
CN(C)/C=N/C(=S)Nc1ccc(Cl)cc1	65*	-29	11%	35*	-18%
SMILES	Shiga toxin inh	HCMV antiviral	Pf growth 48h	Cycloheximide cs	Pf growth 96h
COc1ccc(CCN2C(=O)N(c3ccc(C)cc3)C(=O)C2CC(=O)Nc2ccc(OC)cc2)cc1 (stereo not given)	/	19	/	/	/
O=C(COC(=O)CCc1nc2ccccc2s1)Nc1nc(-c2ccccc2)cs1	47*	5	40%	18*	38%
CCc1ccc(-c2csc3ncn(CC(=O)N4CCOCC4)c(=O)c23)cc1	-17	-16	/	-3	?
O=C(c1cc([N+](=O)[O-])ccc1N1CCN(S(=O)(=O)c2ccc(Cl)c(Cl)c2)CC1)N1CCOCC1	-14	31	?	1	?
CCOc1ccc(C(=O)Nc2ccc(S(=O)(=O)N3CCCCC3c3cccnc3)cc2)cc1 (stereo not given)	/	-89*	/	/	/
CC(C)CC1Nc2ccc(C(=O)NCCCOC(C)C)cc2NC1=O (stereo not given)	/	9	/	/	/
O=C(Nc1ccc(F)c(F)c1)c1ccc(=O)n(Cc2ccc(F)cc2)c1	/	-13	/	/	/
O=C(Nc1ccc(N2CCCC2)c(Cl)c1)c1ccccc1F	/	86	/	/	/
CCN(c1ccccc1)S(=O)(=O)c1cc([N+](=O)[O-])ccc1N	58*	-37	46%	28*	5%
Cc1ccnc(NC(=O)c2ccc(N3C(=O)CCC3=O)cc2)c1	49*	11	107%	45*	22%
Cc1cccnc1NC(=S)Nc1ccc(Cl)c(Cl)c1	103*	-11	43%	32*	?
Cc1ccc(/C=C2\CCOC2=O)cc1	15	9	?	12*	11%
CC(=O)N1CCCN(C(=O)c2cc(COc3c(F)cccc3F)on2)CC1	12	1	?	4	0%
COc1ccc(Nc2ncc3c(n2)CCN(Cc2ccccc2C)C3)c(OC)c1	/	-2	/	/	/
CCOC(=O)c1ccc(/C=C2\c3ccccc3C(=O)N2c2ccccc2)cc1F	/	34	/	/	/
C[C@H](CO)N1C[C@H](C)[C@H](CN(C)Cc2ccncc2)OCc2ccccc2-c2c(n(C)c3ccccc23)C1=O	/	-1	/	/	/
COC(=O)N1C(=O)[C@@](c2ccccc2)(C2CCCC2)N1C(=O)OC	14	39	24%	18*	49%
COc1ccc(C2C(=O)N(C3CCCCCC3)CC(=O)N2Cc2ccccc2)cc1 (stereo not given)	/	-67*	/	/	/
CS(=O)(=O)Nc1nc2n(n1)C(c1ccccc1)CC(c1ccccc1)N2 (stereo not given)	28	-36	-13%	0	6%
Cc1ccc(NC(=O)COc2ccccc2)c(NC(=O)c2ccco2)c1	10	-3	-10%	3	-13%
CCC(C)/C(C)=N/NC(=O)c1ccccc1OCCOc1ccccc1 (stereo not given)	18	58	-20%	0	0%
Cc1nc2c(cc1N)nc(C)n2Cc1ccccc1	-4	-14	-2%	2	2.6µM*
Cc1ccccc1CSc1nc2c(sc3ccccc32)c(=O)n1CCCC(=O)NCCCOC(C)C	/	-33	/	/	/
O=C(CSc1nncn1-c1cccnc1)Nc1cccc([N+](=O)[O-])c1	0	-18	21%	-4	4%
CCOC(=O)C1=C(CSc2nc(C)ccc2C#N)OC(N)=C(C#N)C1c1cccc(OC)c1OC (stereo not given)	9	24	55%	13	6.6µM*
c1ccc(-c2cc3c(Nc4ccc5c(c4)OCCO5)nccc3[nH]2)cc1	/	0	/	/	/
CC(C)CC1NC(=O)c2ccc(Cl)cc2-n2c1nc1ccc(Cl)cc1c2=O (stereo not given)	/	10	/	/	/
CN1CCN(C2Cc3ccccc3Sc3cc(C(F)(F)F)ccc32)CC1 (stereo not given)	/	-109*	/	/	/
O=C(c1ccco1)N1CCN(Cc2nnc(-c3cccc(Br)c3)o2)CC1	20	0	5%	5	-4%
CC(C)CN1C(=O)CN(S(C)(=O)=O)CC1(C)C(=O)NC(C)C (stereo not given)	/	-19	/	/	/

Screening data as filed in PubChem.
